Reference: PubChem BioAssay (Tox21)
Values joined by “and” are separate entries in the source; they are usually repeats but may differ in a detail not shown here. Equal entries are not always repeated. Results filed as inconclusive are left out. A call without a number means that no potency is given here. A structure can be active in one record and inactive in another. Active and inactive are the calls of the source. The call rests on the fitted dose curve; in most records, active means well fitted cell-killing curve with a large enough effect in the repeat runs; inconclusive means weak or mixed curves, or effect the other way; inactive means no such curve, though single readings can be large or run the other way.

Assay: qHTS assay to identify small molecule agonists of the vitamin D receptor (VDR) signaling pathway - cell viability counter screen (AID 743224); further: nearly all actives have a fitted effect of over 50% in size
Conditions: VDR-bla HEK293T viability, CellTiter-Glo luminescence, 16 h; series mostly up to 62.6 µM
From the text: U.S. Tox21 Program National Center for Advancing Translational Sciences [NCATS] NIH Chemical Genomics Center [NCGC] U.S. Environmental Protection Agency [EPA] National Institutes of Environmental Health Sciences [NIEHS] National Toxicology Program [NTP] U.S. Food and Drug Administration [FDA] Tox21 Assay Overview: The vitamin D receptor (VDR), a member of nuclear hormone receptor superfamily, plays a critical role in calcium homeostasis and bone metabolism. It is also involved in cell differentiation and growth, and thrombogenicity. […] The cytotoxicity of the Tox21 compound library against the VDR-bla cell line was tested in parallel by measuring the cell viability using CellTiter-Glo assay (Promega, Madison, WI) in the same wells.
Tox21 Assay Protocol Summary: VDR-bla cells were dispensed at 2,000 cells/6 uL/well into black wall/clear-bottom 1536-well plates using a Multidrop Combi (Thermo Fisher Scientific, Waltham, MA) dispenser. After the assay plates were incubated at a 37C and 5% CO2 for 4 h, 23 nL of compounds dissolved in DMSO, positive controls or DMSO only was transferred to the assay plate by a Pintool station (Kalypsys, San Diego, CA). The plates were incubated at 37C and 5% CO2 for 16 h. After 1 uL of LiveBLAzerTM B/G FRET substrate was added using a Bioraptr Flying Reagent Dispenser (FRD) workstation (Beckman Coulter, Indianapolis, IN, USA), the plates were incubated at room temperature for 2 h, and fluorescence intensity was measured by an Envision plate reader (PerkinElmer, Shelton, CT). For cell viability readout that measures cytotoxicity, 3 ul/well of CellTiter-Glo reagent was added into the assay plates using a FRD. After 30 min incubation at room temperature, the luminescence intensity in the plates was measured using a ViewLux (PerkinElmer) plate reader.
Potency means the concentration at half of the fitted maximal effect.

Row | Structure (SMILES) | Potency
1 | CNC(=S)NN | 5.49 µM (active)
2 | CC(C)(C)CC(C)(C)c1ccccc1O | 19.6 µM (active)
3 | CCCCCCCCCCCCOC(=O)c1cc(O)c(O)c(O)c1 | 27.4 µM (active) and 21.9 µM (active)
4 | O=C(Nc1ccc(Cl)cc1)Nc1ccc(Cl)c(C(F)(F)F)c1 | 11.9 µM (active)
5 | Cn1cnc2ncnc(N)c21 | inactive
6 | Clc1ccc(C(Cn2ccnc2)OCc2ccsc2Cl)c(Cl)c1 (stereo not given) | inactive
7 | CC(C)(C)c1cc(/C=C2\SC(=N)NC2=O)cc(C(C)(C)C)c1O | 49 µM (active)
8 | Cc1ccc2ccc3cccc4ccc1c2c34 | inactive
9 | NC(=O)c1ccccc1N | inactive
10 | COCC(=O)O[C@]1(CCN(C)CCCc2nc3ccccc3[nH]2)CCc2cc(F)ccc2[C@@H]1C(C)C | 26.6 µM (active)
11 | NC(=O)C(=O)N/N=C/c1ccc([N+](=O)[O-])o1 | inactive
12 | CCCCCCCCCCCCCCCC | inactive
13 | O=C1NC2CCCCN2C12CCN(CCCN1c3ccccc3CCc3ccc(Cl)cc31)CC2 (stereo not given) | inactive
14 | CCCCNc1c(C(=O)OCC)c(C)nc2c1cnn2CC | inactive
15 | Cc1oc(-c2ccccc2)nc1CCOc1ccc(C[C@H](Nc2ccccc2C(=O)c2ccccc2)C(=O)O)cc1 | 21.9 µM (active)
16 | CCOC(=O)[C@@](C)(N)Cc1ccc(O)c(O)c1 | inactive
17 | CC(COC(=O)c1ccccc1)OC(=O)c1ccccc1 (stereo not given) | inactive
18 | CCCCCCCCCCCCCC[n+]1ccccc1 | 24.5 µM (active)
19 | C=C(C)C(=O)OCCC[Si](Cl)(Cl)Cl | inactive
20 | C[C@]12CC[C@H]3C(=CCc4cc(O)ccc43)[C@@H]1CCC2=O | inactive

Row | Structure (SMILES) | Potency
21 | O=C(O)CC(=O)O | inactive
22 | CC(=O)Nc1ccc(O)cc1 | inactive
23 | O=C1C=CC(=O)N1c1ccccc1 | 11 µM (active)
24 | CN(C)c1ccc(N=NS(=O)(=O)O)cc1 | inactive
25 | O=C1Nc2ccc(Cl)cc2[C@@](C#CC2CC2)(C(F)(F)F)O1 | inactive
26 | NC(=O)c1nc(-c2cccc(-c3cc(F)ccc3OCC(F)(F)C(F)(F)F)c2)n[nH]1 | 43.6 µM (active)
27 | CCN(CC)CCSC(=O)C(c1ccccc1)c1ccccc1 | inactive
28 | CCCN(CCc1cccs1)[C@H]1CCc2c(O)cccc2C1 | inactive
29 | C=CCCCCCCC=C | 49.1 µM (active)
30 | CCCCCCCCCCCC(=O)N(CC)CC | inactive
31 | [O]=[Zr] | inactive
32 | CCCCCCCCCCCCN(CCO)CCO | 30.8 µM (active)
33 | Nc1ncnc2c1ncn2[C@@H]1O[C@H](COP(=O)(O)O)[C@@H](O)[C@H]1O | 10.6 µM (active)
34 | Clc1ccc(C(c2ccccc2Cl)C(Cl)Cl)cc1 (stereo not given) | 49 µM (active) and inactive
35 | Cc1cccc(Br)c1 | inactive
36 | COC(=O)CC#N | inactive
37 | C=CC(C)(CCC=C(C)C)OC(=O)/C=C/c1ccccc1 (stereo not given) | 38.9 µM (active)
38 | CC(NCCC(c1ccccc1)c1ccccc1)c1ccccc1 (stereo not given) | 23.7 µM (active)
39 | CC(C)OC(=O)c1cc(C(=O)OC(C)C)cc([N+](=O)[O-])c1 | inactive
40 | CCCCCCCC/C=C\CCCCCCCC(=O)OCCOC(=O)CCCCCCC/C=C\CCCCCCCC | inactive
